The values below come from PubChem BioAssay (NCATS).

Each structure is given as a SMILES string. Results filed as inconclusive are left out. A number with no mark means an inactive call. The source made the active and inactive calls. Unless noted, calls come from the whole dose curve; as a rule, active = well fitted curve in the direction sought with a large enough effect; inconclusive = small, poorly fitted or top-dose-only effect, or another doubt; inactive = no such curve, though single readings can be large; an effect the other way counts as inactive or inconclusive.

A short description of experiment [1]: P-glycoprotein substrates identified in KB-8-5-11 adenocarcinoma cell line, qHTS therapeutic library screen (AID 1346987). For activity change, negative = cytotoxicity: % is set by controls: 0 for no effect and ±100 for the full control effect. Note: nearly all actives have a fitted effect of over 65% in size. Note: potency is the fitted concentration of half-maximal effect. An outline of the steps:
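Luminescence from CellTiter-Glo, read 5 min after addition, quantified survival of KB-8-5-11 (P-gp-overexpressing) cells exposed to compounds for 72 h. AC50 was derived from concentration-response curves.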
A general note: Quantitative high-throughput screening tests each substance at several concentrations.

Experiment [2] is described as follows: Primary qHTS for inhibitors of nuclear receptor binding SET domain protein 2 (NSD2) in an isogenic RCH-ACV NSD2 p.E1099K mutant (9B) (AID 1645876). Note: nearly all actives have a fitted effect of over 70% in size. Note: potency is the fitted concentration of half-maximal effect.
Experiment [3] is described as follows: Primary redox qHTS assay for identification of artifact compounds. (AID 1845223).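 Note: 0% = DMSO and 100% = reference compound.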 An outline of the steps:
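Redox-cycling detection via DTT (250 uM final) oxidation coupled to Amplex Red (25 uM)/HRP (250 mU/mL) in HBSS. 15 min preincubation plus 30 min after DTT, room temperature. Ex/Em 525/598 nm; 4-parameter Hill fit against DMSO and 10 uM DA3003.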

The test system of another experiment is HEK293. The experiment can be described thus: Cytotoxic Profiling of Annotated Libraries Using Quantitative High-Throughput Screening (AID 1296008). For max response: % is set by controls: 0 for no effect and ±100 for the full control effect. Note: nearly all actives have a fitted effect of over 60% in size. Note: potency is the fitted concentration of half-maximal effect. To be noted: Five cell lines viability, CellTiter-Glo ATP luminescence, 48-72 h; max response: stronger effect = lower value. An outline of the steps: (§1)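 Compounds were pin-transferred onto cells and incubated 48 or 72 hr at 37 degree Celsius, 95% humidity. CellTiter-Glo was added, plates sat 10 min at room temperature, then ATP-coupled luminescence was imaged as the viability read-out.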

The test system of a further experiment is KB-3-1. Described as above. As to conditions: Five cell lines viability, CellTiter-Glo ATP luminescence, 48-72 h; max response: stronger effect = lower value. An outline of the steps: as §1
(In ATP-based viability assays light output follows the ATP content of the culture.)

The test system of the next experiment is HeLa. The experiment can be described thus: Primary qHTS to identify gynecologic anti-cancer compounds using libraries of approved drugs and bioactive compounds (AID 1345084). For activity change, negative = cytotoxicity: % is set by controls: 0 for no effect and ±100 for the full control effect. Note: nearly all actives have a fitted effect of over 55% in size. Note: potency is the fitted concentration of half-maximal effect. To be noted: Gynecologic cancer cell panel viability, ATPlite luminescence, 48 h; series mostly up to 57.5 µM. The method in brief: (§2)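 Five-concentration response, 48 h; readout is ATP-driven luciferase luminescence.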

Another experiment has as its system SKOV3. Described as above. To be noted: Gynecologic cancer cell panel viability, ATPlite luminescence, 48 h; series mostly up to 57.5 µM. The method in brief: as §2
A short description of experiment [4]: Primary qHTS for inhibitors of nuclear receptor binding SET domain protein 2 (NSD2) in an RCH-ACV wild type WT cells (2C) (AID 1645877). Note: nearly all actives have a fitted effect of over 70% in size. Note: potency is the fitted concentration of half-maximal effect.
The test system of experiment [5] is HaCat. Put plainly: Cytotoxic Profiling of Annotated Libraries Using Quantitative High-Throughput Screening (AID 1296008). For max response: % is set by controls: 0 for no effect and ±100 for the full control effect. Note: nearly all actives have a fitted effect of over 60% in size. Note: potency is the fitted concentration of half-maximal effect. As to conditions: Five cell lines viability, CellTiter-Glo ATP luminescence, 48-72 h; max response: stronger effect = lower value. An outline of the steps:
as §1

The next experiment concerns CRL-7250. Put plainly: qHTS assay to identify novel small-molecules to repurpose for Merkel cell carcinoma treatment (AID 1296009). Note: nearly all actives have a fitted effect of over 60% in size. To be noted: MCC and control cell lines, CellTiter-Glo viability, 72 h; series mostly up to 92 µM. The method in brief: (§3)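 Viability readout: ATP luminescence (CellTiter-Glo) after 72 hr drug exposure at 37 degree celsius. Dose-response format was 8 points for NPC and 11 points for MIPE; data normalized to in-plate controls.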

The target of experiment [6] is Cytochrome P450 2D6 (Homo sapiens) (UniProt P10635). Put plainly: Cytochrome P450 family 2 subfamily D member 6 (CYP2D6) small molecule antagonists: luciferase biochemical (cell-free) qHTS assay (AID 1645840; active = well fitted curve in the direction sought with a large enough effect in the repeat runs; an effect the other way counts as inactive or inconclusive; note: nearly all actives have a fitted effect of over 55% in size; note: potency is the fitted concentration of half-maximal effect). An outline of the steps: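 P450-Glo CYP2D6 system: proluciferin substrate converted by enzyme to luciferin, read by luminescence proportional to activity. Enzyme-substrate mix with compound 10 min at room temperature, then NADPH regeneration 1 h before detection reagent.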
Chain of Cytochrome P450 2D6 (Homo sapiens) (P10635 whole entry, looked up): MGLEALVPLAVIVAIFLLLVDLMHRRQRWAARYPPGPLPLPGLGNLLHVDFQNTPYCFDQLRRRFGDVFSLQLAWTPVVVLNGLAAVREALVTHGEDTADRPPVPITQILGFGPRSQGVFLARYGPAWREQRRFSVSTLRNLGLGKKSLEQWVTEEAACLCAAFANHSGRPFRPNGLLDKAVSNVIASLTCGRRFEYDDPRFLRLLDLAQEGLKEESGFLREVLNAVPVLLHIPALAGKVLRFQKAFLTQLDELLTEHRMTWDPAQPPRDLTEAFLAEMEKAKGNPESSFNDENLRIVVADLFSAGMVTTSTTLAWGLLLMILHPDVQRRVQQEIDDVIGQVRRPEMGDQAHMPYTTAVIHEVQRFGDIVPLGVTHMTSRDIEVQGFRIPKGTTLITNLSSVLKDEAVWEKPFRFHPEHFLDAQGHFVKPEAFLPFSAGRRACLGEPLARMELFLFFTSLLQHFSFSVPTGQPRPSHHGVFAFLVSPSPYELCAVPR

The target in experiment [7] is Cytochrome P450 2C9 (Homo sapiens) (UniProt P11712). The experiment can be described thus: Cytochrome P450 family 2 subfamily C member 9 (CYP2C9) small molecule antagonists: luciferase biochemical (cell-free) qHTS assay (AID 1645842; active = well fitted curve in the direction sought with a large enough effect in the repeat runs; an effect the other way counts as inactive or inconclusive; note: potency is the fitted concentration of half-maximal effect; nearly all actives have a fitted effect of over 55% in size). The method in brief: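 P450-Glo CYP2C9 system: proluciferin substrate with enzyme in mix containing 0.4% BSA, 10 min at room temperature, then NADPH regeneration solution added and incubated 1 h at 37C. Detection reagent stopped reaction; luminescence read after 20 min as RLU.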
Chain of Cytochrome P450 2C9 (Homo sapiens) (P11712 whole entry, looked up): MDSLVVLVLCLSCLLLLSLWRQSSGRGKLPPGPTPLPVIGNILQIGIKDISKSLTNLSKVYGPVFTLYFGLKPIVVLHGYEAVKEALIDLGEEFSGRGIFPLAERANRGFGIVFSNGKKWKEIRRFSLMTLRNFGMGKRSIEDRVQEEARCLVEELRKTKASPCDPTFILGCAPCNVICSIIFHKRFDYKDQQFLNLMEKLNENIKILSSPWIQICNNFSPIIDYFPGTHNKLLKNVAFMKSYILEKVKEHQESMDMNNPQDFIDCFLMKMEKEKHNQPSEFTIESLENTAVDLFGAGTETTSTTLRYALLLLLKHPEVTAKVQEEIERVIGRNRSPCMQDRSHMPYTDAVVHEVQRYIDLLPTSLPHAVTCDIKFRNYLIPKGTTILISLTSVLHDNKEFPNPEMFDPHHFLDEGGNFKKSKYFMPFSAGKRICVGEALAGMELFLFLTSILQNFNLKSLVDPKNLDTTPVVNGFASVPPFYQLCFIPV

Experiment [8] has as its system HACAT. The experiment can be described thus: qHTS assay to identify novel small-molecules to repurpose for Merkel cell carcinoma treatment (AID 1296009). Note: nearly all actives have a fitted effect of over 60% in size. To be noted: MCC and control cell lines, CellTiter-Glo viability, 72 h; at 44.8 µM (top of the series) unless noted. An outline of the steps:
as §3

A further experiment relates to NIH3T3. The description is as above. As to conditions: MCC and control cell lines, CellTiter-Glo viability, 72 h; at 44.8 µM (top of the series) unless noted. An outline of the steps: as §3
Experiment [9] is described as follows: P-glycoprotein substrates identified in KB-3-1 adenocarcinoma cell line, qHTS therapeutic library screen (AID 1346986). Note: nearly all actives have a fitted effect of over 60% in size. The method in brief: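 72 h cell-killing screen, 500 cells/well, CellTiter-Glo luminescence. Paired lines KB-3-1/KB-8-5-11; P-gp dependence checked by tariquidar co-treatment and HEK-293 MDR-19 versus empty-vector cells.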

Take `CC(=O)O[C@H]1C[C@]2(O)[C@@H]3CC[C@@H]4C[C@@H](O)CC[C@]4(C)[C@H]3CC[C@]2(C)[C@H]1c1ccc(=O)oc1`: the Potency is 51.7 nM (active) in experiment [1]; 45.9 nM (active) in [2]; 46.1 nM (active) with HEK293; 58 nM (active) in the experiment with KB-3-1; 316 nM (active) in the experiment with HeLa; 100 nM (active) with SKOV3. In addition, in [3], the Potency result was “inactive”.

Consider `CC(C)[C@H]1OC(=O)[C@H](Cc2ccccc2)N(C)C(=O)[C@@H](C(C)C)OC(=O)[C@H](Cc2ccccc2)N(C)C(=O)[C@@H](C(C)C)OC(=O)[C@H](Cc2ccccc2)N(C)C1=O`, for which the results for the Potency (in experiment [2]; in experiment [4]; with HEK293) were 6820 nM (active), 4830 nM (active) and 6110 nM (active), respectively.

On to `CN1C(=O)N(c2ccc(C#N)c(C(F)(F)F)c2)C(=O)[C@@]1(CO)c1ccccc1`, for which the Potency result (in experiment [1]; in experiment [4]; in experiment [3]; in the experiment on CRL-7250; in the experiment on HeLa; in the experiment with SKOV3) was “inactive” throughout. The results for the max response with HaCat [5] and in the experiment with KB-3-1 were 0.274% and 2.44%, respectively.

Regarding `O=C(N1CCCCC1Cc1ccccc1)n1cc(-c2ccc(-c3ccccc3)cc2)nn1` (centres undefined), the Potency result (in [6]; in experiment [3]; in the experiment on SKOV3) was “inactive” in each case. Further, the Potency in [7] was 2680 nM (active). Further, the molecule was called inactive in the experiment with HaCat [5], with HACAT [8] and in the experiment on NIH3T3. Further, the max response in the experiment on KB-3-1 is -19%.

Take `C/C=C(\C)C(=O)OC1CC2C(CC=C3CC(OC4CC(OC)C(OC5CC(OC)C(OC6CC(OC)C(OC7CC(OC)C(O)C(C)O7)C(C)O6)C(C)O5)C(C)O4)CCC32C)C2(O)CCC(C(C)=O)C12C` (centres undefined): the outcome in [9] is “inactive [at 9.29 µM]”; in experiment [1], “inactive [at 9.29 µM]”; with HACAT [8], “inactive [at 9.27 µM]”; in the experiment with NIH3T3 it was “inactive [at 9.27 µM]”. Moreover, in [3], the redox activity (% of DA3003) was 4.9% [at 11.5 µM]. The call in the experiment on HaCat [5] and with KB-3-1 was inactive. Also, the activity change, negative = cytotoxicity with HeLa is 9.98% [at 11.6 µM]; in the experiment on SKOV3, -3.35% [at 11.6 µM].

As for `CN1C(=O)[C@@H](Cc2c[nH]c3ccccc23)N=C(c2ccccc2F)c2ccccc21`, the Potency in experiment [6] is 9520 nM (active); in experiment [7] it was 6740 nM (active). In addition, the Potency entry (in [3]; with CRL-7250; in the experiment with HeLa; with SKOV3) was “inactive” in each case. The results for the max response with HaCat [5] and in the experiment on KB-3-1 were -23.4% and -7.12%, respectively.

Regarding `Cc1c(N[C@@H](c2nnc(-c3ccc(C#N)cc3)o2)[C@H](C)O)ccc(C#N)c1Cl`, the Potency entry (in experiment [1]; in [3]; in the experiment with CRL-7250; in the experiment with SKOV3) was “inactive” throughout. In addition, the max response in the experiment with HaCat [5] is -11%; in the experiment on KB-3-1, -17.4%.

As to `C[C@]12CC[C@H](O)C[C@@]1(O)CC[C@@H]1[C@@H]2CC[C@]2(C)[C@@H](c3ccc(=O)oc3)CC[C@]12O`, the Potency in [1] is 18.4 nM (active); in the experiment on HEK293 it was 51.7 nM (active). Also, the Potency entry (in [3]; in the experiment on HeLa; in the experiment with SKOV3) was “inactive” in each case.

For `CCN1C[C@]2(COC)CC[C@H](O)[C@@]34C5C[C@@H]6[C@@H](OC)C[C@@](OC(C)=O)(C5[C@@H]6OC(C)=O)[C@H]([C@H](OC)C23)[C@@H]14` (some centres undefined), the Potency result (in [2]; in experiment [4]; in experiment [3]; in the experiment with HeLa; with SKOV3) was “inactive” throughout. Also, the max response is 3.98% in the experiment on HEK293 and -0.111% with KB-3-1.

For `CCCCCCC1C(=O)O[C@H](C)[C@H](NC(=O)c2cccc(NC=O)c2O)C(=O)O[C@@H](C)[C@@H]1OC(=O)CC(C)C` (some centres undefined), the Potency in experiment [2] was 11.5 nM (active); in the experiment with HEK293, 164 nM (active); with SKOV3 it was 794 nM (active).
